Screening data from PubChem BioAssay.
Neddyl block – blocks human cullin neddylation. TR-FRET cullin neddylation, biochemical. inhibition, % at 25 µM. AID 651699. P61081+Q13564. 360,000 compounds, 0.58% hits; in the data active means inhibition above about 36%
GC-A act – GC-A (human) enzyme activation; P16066; HEK293 GC-A cells, cGMP TR-FRET, EC30 ANP; 0% at EC30 ANP, 100% saturating ANP; activation, % at 10 µM; 370,000 compounds, 0.14% hits; in the data active means activation above about 40%
TLR4 MyD88 comp – blocks binding of human TLR4 to MyD88; O00206+Q99836; HeLa CL3-4 TLR4/MyD88 BLA complementation, FRET ratio; inhibition, % at 8.4 µM; 200,000 compounds, 0.18% hits; in the data active means inhibition above about 25%;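 further: 0% = vehicle and 100% = reference inhibitor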
TLR9-MyD88 block – TLR9-MyD88 interaction inhibition | Q9NR96+Q99836 | 340,000 compounds, 0.21% hits | AID 504734 | inhibition, % at 4.98 µM | CHO BLA complementation TLR9-MyD88, CCF4 FRET ratio;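 active means inhibition above the mean over all tested compounds plus 3 SD, cut at about 21% in these data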;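 further: 0% = DMSO only wells and 100% = clavulanate BLA inhibitor control wells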
NPR2 activator – GC-B (human) receptor activation; P20594; HEK293-GC-B cells, CNP EC30, cGMP TR-FRET; 0% at EC30 CNP, 100% saturating CNP; activation, % at 10 µM; 370,000 compounds, 0.11% hits;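 active means activation at 10 µM reaching about 35% in either raw or pattern-adjusted values, limit read from the data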
Target sequence (P20594 whole entry, looked up): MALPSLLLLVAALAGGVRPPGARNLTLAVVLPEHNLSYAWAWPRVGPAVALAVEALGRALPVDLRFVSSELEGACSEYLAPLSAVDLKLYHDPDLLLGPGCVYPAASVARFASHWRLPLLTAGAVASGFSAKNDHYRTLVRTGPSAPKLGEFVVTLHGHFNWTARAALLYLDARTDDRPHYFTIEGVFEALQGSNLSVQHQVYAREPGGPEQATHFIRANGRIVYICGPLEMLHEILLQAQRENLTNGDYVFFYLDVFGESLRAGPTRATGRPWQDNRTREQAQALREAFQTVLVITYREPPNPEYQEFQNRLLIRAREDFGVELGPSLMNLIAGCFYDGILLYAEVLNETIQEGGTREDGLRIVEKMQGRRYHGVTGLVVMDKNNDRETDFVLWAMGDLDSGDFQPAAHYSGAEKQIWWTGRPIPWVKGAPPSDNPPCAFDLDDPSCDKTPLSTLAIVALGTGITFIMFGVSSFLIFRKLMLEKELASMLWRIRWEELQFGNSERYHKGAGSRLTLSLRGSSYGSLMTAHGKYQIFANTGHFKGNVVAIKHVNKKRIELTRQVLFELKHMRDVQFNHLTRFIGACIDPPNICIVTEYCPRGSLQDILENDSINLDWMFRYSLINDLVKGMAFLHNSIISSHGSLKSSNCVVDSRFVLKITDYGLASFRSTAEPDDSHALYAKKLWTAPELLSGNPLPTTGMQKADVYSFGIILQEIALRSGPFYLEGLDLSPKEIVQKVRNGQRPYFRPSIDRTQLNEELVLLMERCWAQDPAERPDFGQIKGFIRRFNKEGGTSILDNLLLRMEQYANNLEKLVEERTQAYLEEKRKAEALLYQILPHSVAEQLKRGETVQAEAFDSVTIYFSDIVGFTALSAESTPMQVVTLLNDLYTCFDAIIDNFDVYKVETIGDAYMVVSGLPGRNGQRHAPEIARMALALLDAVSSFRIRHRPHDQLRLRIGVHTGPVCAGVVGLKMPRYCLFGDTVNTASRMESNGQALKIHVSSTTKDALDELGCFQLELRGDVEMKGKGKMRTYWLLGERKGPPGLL
NOD2-RIPK2 inh – NOD2-RIPK2 protein interaction inhibition. CHO BLA complementation NOD2-RIPK2, CCF4 ratio. inhibition, % at 4.98 µM. 360,000 compounds, 0.38% hits. AID 624267; in the data active means inhibition above about 21%;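 further: 0% = vehicle only and 100% = reference blocker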
TLR9-MyD88 conf – confirmation of human TLR9-MyD88 binding inhibitors; AID 540250; CHO TLR9/MyD88 BLA complementation, CCF4 FRET ratio; 680 compounds, 51% hits; shares compounds with TLR9-MyD88 block; inhibition, % at 4.98 µM;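 active means mean inhibition across three repeats above about 21% taken from the earlier screen, limit read from the data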;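 further: blue over green emission ratio reports constitutive TLR9 MyD88 association via BLA complementation; 0% = DMSO vehicle wells and 100% = clavulanate BLA inhibitor wells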
BLA counter-1 – beta-lactamase reporter inhibition, counter-screen artifact; shares compounds with TLR9-MyD88 block; CHO-BLA cells, CCF4 FRET ratio, BLA reporter; inhibition, % at 4.98 µM; 680 compounds, 7% hits; AID 540251;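 active means mean inhibition above a 50% cutoff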;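 further: counterscreen of TLR9-MyD88 hits on CMV-driven BLA in CHO-K1 cells; 0% = DMSO alone and 100% = clavulanate blocking BLA; higher means less blue over green ratio so more BLA blockade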
TLR9 CHO tox – counter-screen for TLR9-MyD88 inhibitors: cytotoxicity in CHO cells; shares compounds with TLR9-MyD88 block; luminescence; inhibition, % at 4.98 µM; 680 compounds, 39% hits; AID 588336; in the data active means inhibition above about 11%
NOD2 RIPK2 conf – NOD2-RIPK2 interaction inhibition confirmed; shares compounds with NOD2-RIPK2 inh; CHO cells, NOD2-RIPK2 BLA complementation, CCF4 FRET; inhibition, % at 4.98 µM; 1,200 compounds, 70% hits; AID 624370;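 active means mean inhibition across replicates above a set limit taken from the earlier primary screen, cut at about 21% in these data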;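 further: 0% = DMSO-only wells and the high end = clavulanate BLA-blocked wells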
BLA counter-2 – NOD2-RIPK2 counterscreen BLA reporter activity | CHO BLA reporter, CCF4 FRET ratio | inhibition, % at 4.98 µM | AID 624371 | 1,200 compounds, 57% hits | shares compounds with NOD2-RIPK2 inh;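 active means mean inhibition above the low-control mean inhibition plus three low-control SD, cut at about 11% in these data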;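 further: 0% = DMSO only wells and 100% = clavulanate high control wells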
* hit, by the source's call; · = no result shown. The list is not random: actives were taken first. Their share in the collection is about 1.2%.

SMILES	Neddyl block	GC-A act	TLR4 MyD88 comp	TLR9-MyD88 block	NPR2 activator	NOD2-RIPK2 inh	TLR9-MyD88 conf	BLA counter-1	TLR9 CHO tox	others
COc1ccc(Cl)cc1NC(=O)CC(=O)Nc1cc(Cl)ccc1OC	-26	8	·	-14	2	2	·	·	·
CCOC(=O)[C@]12CCCC=C1N(Cc1ccc(OC)cc1)C(=O)[C@@H]2CC(=O)N1CCCCC1	·	0	·	·	1	·	·	·	·
CN(C)/C=C1\C(=O)ON=C1c1ccccc1	-13	0	-2	-3	-2	-5	·	·	·
COc1ccc(CNC(=O)c2cc(-c3ccc(OC)c(OC)c3)on2)cc1	5	-1	-5	23*	5	-4	1	0	-4
Cc1nn(C)c(C)c1/C=N/NC(=O)CCn1nc(C)c([N+](=O)[O-])c1C	0	-3	-4	28*	2	-1	-2	1	-1
CNc1c(NS(=O)(=O)c2ccc(Br)cc2)c(=O)oc2ccccc12	8	-2	·	-4	-8	-10	·	·	·
COc1ccccc1N(C(C)=O)C1=C(Cl)C(=O)c2ccccc2C1=O	1	-30	·	65*	-26	90*	86*	23	102*	NOD2 RIPK2 conf=96*;BLA counter-2=51*
N#Cc1ccc(-c2ccco2)nc1SCC(=O)c1ccc(Cl)cc1	-256	-1	30*	28*	-11	15	25*	25	8
CS(=O)(=O)c1nc(-c2ccc(F)cc2)cc(C(F)(F)F)n1	-27	72*	15	40*	13	62*	35*	8	97*	NOD2 RIPK2 conf=62*;BLA counter-2=12*
COc1ccccc1NS(=O)(=O)c1cccc(C(=O)N/N=C/c2ccc(C)o2)c1	9	0	-2	11	-2	-1	·	·	·
CN(c1ccccc1)S(=O)(=O)c1ccc(NC(=O)c2nc(S(C)(=O)=O)ncc2Cl)cc1	5	49*	·	58*	38*	100*	52*	33	103*	NOD2 RIPK2 conf=93*;BLA counter-2=51*
Nc1[nH]c(C(=O)c2ccc(Br)cc2)c(-c2ccc3ccccc3c2)c1C(=O)NCCc1c[nH]c2ccccc12	·	-3	·	·	0	·	·	·	·
O=C(c1ccccc1)c1ccccc1N1C(=O)C=CC1=O	-4	-24	·	33*	-12	70*	26*	5	96*	NOD2 RIPK2 conf=69*;BLA counter-2=16*
Cc1ccccc1Oc1cc(-n2ncc(Cl)c(Cl)c2=O)ncn1	-32	33	-8	35*	32	26*	38*	24	99*	NOD2 RIPK2 conf=76*;BLA counter-2=-3
Cc1ccccc1/C=N/Nc1ccnc2cc(Cl)ccc12	31	1	8	7	1	-7	·	·	·
CCCOc1cc(N(CC)CC)ccc1/C=C(/C#N)c1nc2ccc(C)cc2[nH]1	-140	5	23	21*	8	34*	16	17	-5	NOD2 RIPK2 conf=35*;BLA counter-2=36*
CCOC(=O)CCS(=O)(=O)c1nc(-c2ccccc2)cc(C(F)(F)F)n1	-16	·	24	33*	·	69*	39*	13	97*
CO[C@@H]1[C@H](O)CC[C@]2(O)CN(c3ccc(F)cc3)[C@](C)([C@H](O)CC=C(C)C)[C@@H]12	·	0	·	·	-3	·	·	·	·
Nc1[nH]c(C(=O)c2ccccc2)c(-c2ccc(Br)cc2)c1C(=O)N1CCN(CCO)CC1	·	-3	·	·	-2	·	·	·	·
CCCC(=O)NC1=C(Cl)C(=O)c2ccccc2C1=O	2	6	·	37*	-11	71*	61*	6	99*	NOD2 RIPK2 conf=90*;BLA counter-2=29*
COc1cc(C(=O)NCCCCc2ccccc2)cc(OC)c1OC	-3	1	·	-11	-2	-1	·	·	·
O=S(=O)(CS(=O)(=O)c1ccccc1Br)c1ccccc1Br	·	6	·	·	-3	·	·	·	·
O=[N+]([O-])c1ccc(N2N=C(c3ccco3)CC2c2ccccc2)cc1 (configuration not stated)	-32	-8	20	38*	-11	56*	21*	22	1	NOD2 RIPK2 conf=49*;BLA counter-2=53*
CCOC(=O)c1cnn2c(N)c(C#N)nnc12	0	-2	-4	-3	2	-10	·	·	·
O=[N+]([O-])c1ccc(N2N=C(c3ccccc3)CC2c2ccccc2O)cc1 (configuration not stated)	-14	-3	·	40*	1	39*	33*	38	6	NOD2 RIPK2 conf=51*;BLA counter-2=65*
SMILES	Neddyl block	GC-A act	TLR4 MyD88 comp	TLR9-MyD88 block	NPR2 activator	NOD2-RIPK2 inh	TLR9-MyD88 conf	BLA counter-1	TLR9 CHO tox	others
COC(=O)c1cc2c(c3c4cc(F)ccc4n(S(=O)(=O)c4ccc(C)cc4)c13)C(=O)N(Cc1ccc(C(F)(F)F)cc1)C2	·	0	·	·	0	·	·	·	·
CCCNC(=O)c1ccc2c(=O)c(O)c(-c3ccc(Cl)c([N+](=O)[O-])c3)[nH]c2c1	-14	-3	·	4	-6	-13	·	·	·
COc1cc(OC)nc(-n2ncc(Br)c(Br)c2=O)n1	-98	10	7	23*	-2	50*	27*	22	100*	NOD2 RIPK2 conf=60*;BLA counter-2=10
C[C@H]1[C@@H](O)CC[C@@]23CCCN2C(=O)CCC[C@@H]13	·	0	·	·	3	·	·	·	·
O=C(Nc1ccccc1)C1=C(c2ccccc2)S(=O)(=O)CCS1(=O)=O	-13	10	11	22*	9	50*	19	1	97*	NOD2 RIPK2 conf=60*;BLA counter-2=12*
Cc1ccc2c(c1)c1c(n2CC2COC(C)(C)O2)C(=O)CCC1 (configuration not stated)	·	-6	19	-9	2	-2	·	·	·
COC(=O)c1cc(=O)n(Cc2ccco2)c(=Nc2ccccc2)s1	·	-8	·	·	-1	·	·	·	·
COC(=O)C1=C(C)N(Cc2cccc(C(F)(F)F)c2)C(=NCc2ccc(C(F)(F)F)cc2)NC1c1cccc(C(F)(F)F)c1 (configuration not stated)	·	-8	·	·	-4	·	·	·	·
CC(=O)Oc1ccc2cc(-c3nc4ccccc4n3C)c(=O)oc2c1	30	13	12	22*	5	39*	15	42	5	NOD2 RIPK2 conf=38*;BLA counter-2=59*
COc1ccc(C2=CC(c3ccc(OC)c(OC)c3)n3nnnc3N2)c(OC)c1 (configuration not stated)	·	7	4	39*	1	44*	21*	26	8	NOD2 RIPK2 conf=3;BLA counter-2=7
Cc1cc(C)n2c(Nc3c(C)cccc3C)c(-c3ccccn3)nc2n1	19	-2	·	·	0	-12	·	·	·
CC1=C(C(=O)N2CCOCC2)C(c2cccc3ccccc23)NC(=S)N1 (configuration not stated)	6	3	-15	3	3	-2	·	·	·
CC(=O)O[C@H]1[C@H](OC(C)=O)C[C@]2(OC(C)=O)C[C@H]1OC2=O	·	0	·	·	-4	·	·	·	·
